# Data reported in PubChem BioAssay AID463173 (ICCB-Longwood Screening Facility, Harvard Medical School, 2010).
# Among all 52,000 compounds or so, about 1,700 (3.3%) were called active. The full list was thinned out, with actives kept by preference. Values without a mark were called inactive. Rule as the data show it: active = survival mostly below about 52% (no sharp cut-off); inactive = mostly above about 56%.
# System: Wild type
# Assay: S. aureus survival, RN4220 and DeltatarO strains – OD600, teichoic acid synthesis inhibitors, primary screen (AID 463173)
# Conditions: S. aureus RN4220 wild type/DeltatarO growth, OD600, 18 h, active compounds read low, screened at 18.75 µg/mL (by protocol)
row,Structure (SMILES),survival
1,CCCOc1ccc(-c2cccc(NS(=O)(=O)c3ccc(CC)cc3)c2)nn1,69%
2,Cc1ccc2ncc(S(=O)(=O)c3ccccc3)c(N3CCCCC3C)c2c1 (stereo not given),0% (active)
3,COc1ccc(CNC(=O)C(Cc2ccccc2)NS(=O)(=O)c2ccc3c(c2)CCN3C(C)=O)cc1 (stereo not given),127%
4,COc1ccccc1N1CCN(CC(O)COc2ccc(Cl)c(C)c2)CC1 (stereo not given),66%
5,Cc1cc(-n2c(C)nc3ccccc3c2=O)ccc1NC(=O)c1ccccc1[N+](=O)[O-],88%
6,CCN(C(=O)CCS(=O)(=O)c1ccc2c(c1)oc(=O)n2C)c1ccc(OC)cc1,70%
7,CCOC(=O)c1ccn(-c2nc(-c3cccc(OC)c3)cc(C(F)(F)F)n2)n1,48%
8,Cc1cc2nc(N(Cc3cccnc3)C(=O)c3ccc(Cl)s3)sc2cc1C,0% (active)
9,CCOc1ccccc1NC(=O)NCCn1c(=O)oc2ccc(C)cc21,79%
10,COc1cc(NC(=O)CN(c2cc(C)cc(C)c2)S(=O)(=O)c2c(C)[nH]c(=O)[nH]c2=O)cc(OC)c1,83%
11,COc1cc2c(cc1OC)n(CC(=O)c1cccc(Cl)c1)c(=O)n1nc(CCn3nc(C)cc3C)nc21,74%
12,Cc1cccc(CNC(=O)C2CCN(c3nc4ccc(Cl)cc4[nH]3)CC2)c1,79%
13,Cc1cccc(S(=O)(=O)Nc2cccc(-c3ccc(N4CCCCC4)nn3)c2)c1,69%
14,Cc1ccc(-c2nc(CS(=O)CC(=O)N3CCN(c4ccc(Cl)cc4)CC3)c(C)o2)cc1 (stereo not given),73%
15,CCc1ccc(-c2nc(CN3CCCC(C(=O)NCc4ccc(C)cc4)C3)c(C)o2)cc1 (stereo not given),88%
16,CC(C)c1ccc(NC(=O)CN2C(=O)COc3ccc(S(=O)(=O)N4CCCCCC4)cc32)cc1,109%
17,COc1ccccc1NC(=O)C(Cc1ccccc1)NS(=O)(=O)c1ccc2c(c1)CCN2C(C)=O (stereo not given),80%
18,Cc1ccc(N2CCN(C(=O)c3cn(C)c4ccc(S(=O)(=O)N5CCCC5)cc4c3=O)CC2C)cc1 (stereo not given),134%
19,CCC(=O)NCC1(c2ccccc2)CCCC1,102%
20,Cc1ccc(S(=O)(=O)C(=O)Nc2cccc3nsnc23)cc1,93%
21,Cc1cccc(Cn2c(CN3CCC(C(=O)NCCc4ccccc4)CC3)cc3ccccc32)c1,128%
22,CCOC(=O)c1cnc2nc(NCc3cccc(Br)c3)[nH]n2c1=O,98%
23,CCOc1cccc2c1N[C@@H](c1ccc(C(=O)O)cc1)[C@H]1CC=C[C@@H]21,78%

row,Structure (SMILES),survival
1,CCN1C(=O)c2ccccc2S(=O)(=O)c2ccc(C(=O)NCc3ccc(OC)cc3)cc21,97%
2,CCOc1ccc(C(=O)CSc2nc3cc(C(=O)NC4CCCC4)ccc3c(=O)n2CC2CCCO2)cc1 (stereo not given),0% (active)
3,CCOC(=O)c1scc(-c2ccc(C)cc2)c1S(=O)(=O)Nc1cc(OC)ccc1OC,76%
4,CC(C)(C)C1CCc2c(sc(NC(=O)c3ccncc3)c2C(=O)Nc2ccccc2Cl)C1 (stereo not given),84%
5,COc1ccc(-c2nc3scc(CCNS(=O)(=O)c4cccs4)n3n2)cc1,1% (active)
6,COC(=O)c1ccc(Cl)cc1NC(=O)NCCc1c(C)nn(C)c1C,55%
7,COc1cc(Cl)c(NC(=O)CN(C)S(=O)(=O)c2ccc3c(c2)CCCC(=O)N3)c(OC)c1,59%
8,CCNC(=S)N1CCC(n2cnc3ccccc32)CC1,98%
9,Cc1ccc(NC(=O)Cn2nc(C(F)(F)F)c3c2CCC3)cc1C,81%
10,COc1ccc(OC)c(Nc2nc3ccccc3nc2-n2nc(C)cc2C)c1,10% (active)
11,COC(=O)c1ccccc1NC(=O)COC(=O)c1ccco1,108%
12,CC(C)(C)C1CCc2c(sc(NC(=O)c3ccco3)c2C(=O)Nc2ccccc2Cl)C1 (stereo not given),108%
13,CCOc1ccc(C(=O)NCCc2sc(-c3ccc(OC)c(OC)c3)nc2C)cc1,129%
14,COc1ccc(C2C(=O)N(C3CCC(C)CC3)CC(=O)N2C2CCCC2)cc1OC (stereo not given),-4% (active)
15,Cc1ccc(NC(=O)Cc2c(C(=O)O)c(C)cn2C)cc1Cl,87%
16,Cc1c(-c2cccc(NC(=O)C(C)(C)C)c2)nc2ncccn12,71%
17,CCCN(CCC)C(=O)c1cc2c(=O)n3cccc(C)c3nc2s1,80%
18,COc1cc(Cl)c(C)cc1NC(=O)Cn1cc(S(=O)(=O)N2CCN(c3ccccc3F)CC2)c2ccccc2c1=O,68%
19,C#CCN1C(=O)C(O)(CC(=O)c2ccc(OC)c(OC)c2)c2cc(Br)ccc21 (stereo not given),111%
20,CCOc1ccc(NC(=O)Cn2nnc(C(=O)NCc3cccs3)c2N)cc1,97%
21,CC(=O)Nc1ccc(NS(=O)(=O)c2c(C(=O)N3CCCCCC3)c(C)n(C)c2C)cc1,65%
22,Cc1ccc(N2CCN(S(=O)(=O)c3cc(C(=O)Nc4cc(Cl)cc(Cl)c4)ccc3F)CC2C)cc1 (stereo not given),71%
23,Cc1ccc(-c2nc3ncccc3o2)cc1NC(=O)c1ccc(-c2ccc(Cl)cc2)o1,73%

row,Structure (SMILES),survival
1,CCOC(=O)CSc1nc2c([nH]c3ccccc32)c(=O)n1-c1ccc(OCC)cc1,80%
2,Clc1cccc(-n2ncc3c(N4CCCCCC4)ncnc32)c1,81%
3,CCOc1cc(C)c(C(C)C)cc1S(=O)(=O)n1ccnc1CC,-11% (active)
4,CC(C)c1ccc(/C=C(\C#N)c2nc(-c3ccc(O)cc3)cs2)cc1,0% (active)
5,COCCn1c(SCC(=O)c2ccccc2)nc2cc(C(=O)NC3CCCC3)ccc2c1=O,76%
6,CC(C)Sc1ncc(Cl)c(C(=O)Nc2ccc(S(=O)(=O)N(C)c3ccccc3)cc2)n1,78%
7,CCCN(CCC)C(=O)CSc1nnc2cc(C)c3ccccc3n12,84%
8,O=C(Nc1cccc2c1CCCC2)N1CCOc2ccc(Cl)cc21,83%
9,CCCCOc1ccc(C(=O)NCCS(=O)(=O)N2CCN(c3ccc(F)cc3)CC2)cc1,65%
10,CNC(=O)C(=O)NCC(c1ccc2c(c1)OCO2)N1CCOCC1 (stereo not given),113%
11,CCc1ccc(-c2nc3c(c(SCc4ccccc4)n2)Cc2c(CO)cnc(C)c2O3)cc1,89%
12,O=C(Nc1cccc(C(F)(F)F)c1)Nc1cccs1,4% (active)
13,O=C(Nc1ccc(F)cc1)N1CCN(C(=O)c2nsc3ccccc23)CC1,14% (active)
14,COc1ccccc1N1CCN(c2ncnc3c2c(-c2ccccc2)cn3-c2cccc(Cl)c2)CC1,74%
15,COc1ccccc1N1CCN(C(=O)c2cc(S(=O)(=O)N3CCC(C)CC3)cn2C)CC1,0% (active)
16,Cc1cccc2c1N(Cc1ccccc1OCCC(C)C)C(=O)C2=O,25% (active)
17,CCCCNC(=O)CN1C(=O)CSc2ccc(S(=O)(=O)N3CCC(C)CC3)cc21,92%
18,Cc1ccc(CN2c3ccccc3-c3nc(SCC(=O)NCc4ccccc4)ncc3S2(=O)=O)cc1,-1% (active)
19,c1ccc(CNc2nnnn2-c2ccccc2)cc1,106%
20,Cc1ccccc1Nc1nc(N)c(C(=O)c2ccccc2Cl)s1,101%
21,COc1cccc(CNS(=O)(=O)c2cnc(N)nc2)c1,57%
22,Cn1c(C(=O)NCCc2ccccc2)cc2c(=O)n3ccccc3nc21,80%
23,O=C(c1ccccc1)n1nc(-c2ccc(Cl)cc2)nc1NCc1ccco1,25% (active)

row,Structure (SMILES),survival
1,CCC(C)Nc1ncnc2c1cnn2-c1ccc(F)cc1 (stereo not given),71%
2,COc1cc(OC)cc(C(=O)N2CCN(C(=O)COc3ccccc3)CC2)c1,64%
3,CCOc1ccc(-c2nc(Cn3c(=O)cc(C)c4c(C)nn(-c5ccccc5)c43)c(C)o2)cc1,14% (active)
4,O=C(NCc1ccccc1F)C(=O)NCC(c1ccco1)S(=O)(=O)c1ccccc1 (stereo not given),-6% (active)
5,Oc1ccc(-c2nc(-c3ccccc3)c(-c3ccc(Br)cc3)[nH]2)cc1,-2% (active)
6,COc1ccc(N2CCN(c3nc(-c4ccccc4F)nc4ccccc34)CC2)cc1,92%
7,CCOc1ccc(-n2c(SCC(=O)NCc3ccco3)nc3c([nH]c4ccccc43)c2=O)cc1,10% (active)
8,CCOCCCNC(=O)C(c1ccccc1)N(Cc1ccc2c(c1)OCO2)C(=O)c1ccc(NC(C)=O)cc1 (stereo not given),70%
9,CC(C)(C)c1ccc(C(=O)Nc2c(C(=O)c3ccc(F)cc3)oc3ccccc23)cc1,73%
10,COCCNC(=O)CCCn1c(SCC(=O)Nc2ccc(F)cc2)nc2c(sc3ccccc32)c1=O,103%
11,Cc1ccc(-c2cc3c(n2-c2ccc(C)cc2)CC(C)(C)CC3=O)cc1,69%
12,CCCN(C(=O)c1cc2c(s1)-c1ccccc1SC2)c1ccccc1F,1% (active)
13,Cc1nc2nc(NC(=O)c3ccc(F)cc3)[nH]n2c(=O)c1Cc1ccccc1,88%
14,CCOC(=O)C1=C(CN2CCN(c3ccccc3)CC2)NC(=O)NC1c1ccc(C)cc1 (stereo not given),127%
15,CCn1cc(C(=O)NCc2ccc(C)cc2)c(=O)c2cc(S(=O)(=O)N3CCC(C)CC3)ccc21,128%
16,CCc1ccc(NC(=O)CN2CCN(C3CCCCC3)C(=O)C2=O)cc1,77%
17,Cc1cc(NC(=O)c2ccccc2Cl)ccc1NC(=O)c1ccccc1,85%
18,COC(=O)c1ccc2c(c1)N(CC(=O)Nc1cccc(C(F)(F)F)c1)C(=O)c1ccccc1S2,77%
19,O=c1cc(O)c2ccccc2[nH]1,135%
20,COc1cccc(C(=O)Nc2ccc(C(=O)OCc3cc(=O)n4nc(C5CC5)sc4n3)cc2)c1,63%
21,COc1ccc(NC(=S)N(Cc2ccco2)Cc2cc3cc(C)c(C)cc3[nH]c2=O)cc1,103%
